Several values for one entry are separate records, joined by “and”; a condition that tells them apart may be missing. Identical values can stand only once. Screen size: about 5,500 compounds; about 2,000 (36%) were called active. About 18% were inconclusive and are not listed. Cut-off read from the data, not from the text of the source: active = normalized growth mostly below about 0.91 (no sharp cut-off); inconclusive = no clear call, values can overlap the other calls; inactive = mostly above about 0.92. The list shows a part of the results.
Assay: chemical genetic growth profiling, strain panel (AID 1159580);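 note: tested at 20 µM; growth read once vehicle control cultures reached saturation at 30 °C; 1 = growth at the plate median or of vehicle wells; lower values mean less growth of the strain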
Settings: S. cerevisiae deletion strains, growth OD

Measured: normalized growth

Cc1c(C(N)=O)cc([N+](=O)[O-])cc1[N+](=O)[O-]
inactive: locus YAL021C, strain ccr4, hits give low values 0.995 | locus YAL026C, strain drs2, hits give low values 1.04 | locus YAL030W, strain snc1, hits give low values 1.01 | locus YBL061C, strain skt5, hits give low values 1.02 | locus YBR009C, strain hhf1, hits give low values 1.08 | locus YBR021W, strain FUR4, hits give low values 0.969 | locus YBR023C, strain chs3, hits give low values 1.03 | locus YBR171W, strain sec66, hits give low values 1.01 | locus YBR229C, strain ROT2, hits give low values 0.986 | locus YBR231C, strain swc5, hits give low values 0.996 | locus YBR279W, strain paf1, hits give low values 1.02 | locus YCL011C, strain gbp2, hits give low values 1.03 | locus YCL016C, strain dcc1, hits give low values 1.04 | locus YCL029C, strain bik1, hits give low values 0.977 | locus YCL061C, strain MRC1, hits give low values 1.03 | locus YCL069W, strain vba3, hits give low values 1.02 | locus YCR088W, strain abp1, hits give low values 1.01 | locus YDL005C, strain med2, hits give low values 1.02 | locus YDL035C, strain GPR1, hits give low values 0.994 | locus YDL040C, strain nat1, hits give low values 1.02 | locus YDL074C, strain BRE1, hits give low values 1.01 | locus YDL101C, strain DUN1, hits give low values 0.99 | locus YDL134C, strain PPH21, hits give low values 0.97 | locus YDL185W, strain tfp1, hits give low values 0.967 | locus YDL192W, strain arf1, hits give low values 0.966 | locus YDR001C, strain nth1, hits give low values 1.01 | locus YDR069C, strain doa4, hits give low values 0.997 | locus YDR101C, strain arx1, hits give low values 1 | locus YDR137W, strain rgp1, hits give low values 1.04 | locus YDR150W, strain NUM1, hits give low values 0.99 | locus YDR159W, strain sac3, hits give low values 0.991 | locus YDR162C, strain NBP2, hits give low values 0.994 | locus YDR195W, strain ref2 1.02 | locus YDR297W, strain sur2, hits give low values 1.01 | locus YDR318W, strain mcm21, hits give low values 0.983 | locus YDR334W, strain swr1, hits give low values 1.02 | locus YDR335W, strain msn5, hits give low values 1.03 | locus YDR388W, hits give low values 0.982 | locus YDR392W, strain spt3, hits give low values 1 | locus YDR502C, strain sam2, hits give low values 1 | locus YEL003W, strain gim4, hits give low values 1.03 | locus YEL037C, strain rad23, hits give low values 1.02 | locus YEL061C, strain CIN8 (second series), hits give low values 1.02 | locus YEL061C, strain CIN8, hits give low values 0.99 | locus YER015W, strain faa2, hits give low values 1.01 | locus YER016W, strain bim1, hits give low values 1.01 | locus YER110C, hits give low values 0.965 | locus YER111C, strain swi4, hits give low values 1.02 | locus YER155C, strain BEM2 (second series), hits give low values 0.978 | locus YER155C, strain BEM2, hits give low values 0.987 | locus YER167W, strain BCK2, hits give low values 0.99 | locus YFR010W, strain ubp6, hits give low values 1.03 | locus YGL078C, strain dbp3, hits give low values 0.98 | locus YGL086W, strain mad1, hits give low values 0.994 | locus YGL167C, strain pmr1, hits give low values 1.03 | locus YGL173C, strain kem1, hits give low values 1.01 | locus YGL227W, strain vid30, hits give low values 1.01 | locus YGL240W, strain doc1, hits give low values 1 | locus YGL248W, strain PDE1, hits give low values 1 | locus YGL253W, strain hxk2, hits give low values 1.02 | locus YGR078C, strain PAC10, hits give low values 1 | locus YGR135W, strain pre9, hits give low values 0.977 | locus YGR252W, strain gcn5, hits give low values 0.945 | locus YHR013C, strain ard1, hits give low values 1.07 | locus YHR027C, strain rpn1, hits give low values 1.02 | locus YHR030C, strain SLT2, hits give low values 0.98 and 1.04 | locus YHR079C, strain IRE1 (second series), hits give low values 0.984 | locus YHR079C, strain IRE1, hits give low values 1.04 | locus YHR094C, strain hxt1, hits give low values 0.977 | locus YHR129C, strain ARP1, hits give low values 0.993 | locus YHR142W, strain chs7, hits give low values 1.02 | locus YHR200W, strain rpn10, hits give low values 0.98 | locus YIL066C, strain RNR3, hits give low values 0.988 | locus YIL073C, strain SPO22, hits give low values 0.95 | locus YIL125W, strain kgd1, hits give low values 0.99 | locus YIR030C, strain dcg1, hits give low values 0.984 | locus YJL092W, strain hpr5, hits give low values 1.02 | locus YJL095W, strain BCK1 (second series), hits give low values 1.04 | locus YJL095W, strain BCK1, hits give low values 1.02 and 1.05 | locus YJL115W, strain asf1, hits give low values 1.03 | locus YJL129C, strain trk1, hits give low values 1.05 | locus YJL134W, strain LCB3, hits give low values 0.991 | locus YJL154C, strain vps35, hits give low values 1.01 | locus YJL164C, strain tpk1, hits give low values 1.06 | locus YJL166W, strain qcr8, hits give low values 1.02 | locus YJL168C, strain set2, hits give low values 0.979 | locus YJL187C, strain SWE1 (second series), hits give low values 0.999 | locus YJL187C, strain SWE1, hits give low values 1.01 | locus YJR043C, strain POL32, hits give low values 1.02

From PubChem BioAssay AID1159580 (chemical genetic matrix, 2015)
